# Source: PubChem BioAssay (NCATS)
# Inconclusive results are not listed. Entries that show only a call come without a potency. Activity calls are given as the source filed them. Unless noted, calls follow the shape of the dose curve; as a rule, active = well fitted curve in the direction sought with a large enough effect; inconclusive = small, poorly fitted or top-dose-only effect, or another doubt; inactive = no such curve, though single readings can be large; an effect the other way counts as inactive or inconclusive.
# Columns and labels:
# [1] = target: Mitogen-activated protein kinase 10 (Mus musculus) (UniProt Q61831); assay: JNK3 AlphaScreen Assay (AID 530; active = well fitted curve in either direction with a large enough effect, not every such curve was filed as active;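 also: kinase came from lysate of stimulated human HepG2 cells; signal reports phosphorylation of biotinylated GST-cJun 1-79 at Ser73 with 10 µM ATP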)
# Procedure, shortened: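 HepG2 lysate (IL-1b/TNFa pre-activated) + biotin-GST-cJun 1-79 + anti-pSer73 cJun; cpd titration, 15 min RT; ATP 10 uM start; Tris pH 7.6, MgCl2, DTT, vanadate; beads in EDTA buffer; AlphaScreen.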
# [2] = Cellular Toxicity (caspase-3) Jurkat (AID 655); conditions: Jurkat caspase-3 activation, luminescence; caspase-3 activation: at 92.2 µM (top of the series), DMSO = 0%, tamoxifen = 100%;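 also: cells exposed to compound for 16 h at 37 °C before reading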
# Procedure, shortened: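 Jurkat cells (5000/well) in complete medium were treated with compounds for 16 hr at 37 °C, then Caspase-Glo 3/7 luminescence was read after 20 min at room temperature. Data normalized to DMSO (basal) and 100 uM tamoxifen (100%); AC50 from Hill fit.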
# [3] = Cellular Toxicity (caspase-3) N2a (AID 665);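 also: compound exposure lasted 16 h at 37 °C before readout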
# Procedure, shortened: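 Concentration-response qHTS: compound-induced caspase-3/7 luminescence in N2a cells (16 h, 37 °C), relative to DMSO and 10 uM staurosporine controls; AC50 obtained using the standard Hill equation.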
# [4] = Cellular Toxicity (caspase-3) Renal Proximal Tubule (AID 667);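 also: cells exposed to compound for 16 hours at 37 °C before detection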
# Procedure, shortened: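 Primary rat proximal tubule cells, 1000/well, 5 h plating at 37 °C, then compound 16 h at 37 °C. Caspase-Glo 3/7 reagent, 1 h RT, luminescence. Normalized to DMSO (basal) and 10 uM staurosporine (100%); Hill-fit AC50.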
# [5] = target: Cytochrome P450 3A4 (Homo sapiens) (UniProt P08684); assay: qHTS Assay for Inhibitors and Substrates of Cytochrome P450 3A4 (AID 884); also: nearly all actives have a fitted effect of over 50% in size
# Procedure, shortened: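 Luminescent readout of luciferin produced by CYP3A4 (20 nM) dealkylation of Luciferin-PPXE, 25 uM (its KM). NADPH-driven reaction ran 60 min at RT after 10 min compound preincubation; data scaled to 57 uM ketoconazole as 100% inhibition.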
# [6] = MultiTox-Fluor Cytotoxicity Assay - LYMP1-001 - Live Cells (AID 947)
# [7] = Cell Viability - LYMP1-003 - Assay at 40 hr (AID 964); also: nearly all actives have a fitted effect of over 60% in size; also: potency is read from the fitted curve at half-maximal effect
# Procedure, shortened: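 Acute toxicity is scored as a concentration-dependent loss of intracellular ATP in LYMP1-003 cells (2500/well, complete medium) after 40 hr at 37 C, measured by CellTiter-Glo luminescence; AC50 values derive from standard Hill modelling.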
# [8] = Cell Viability - LYMP2-004 (AID 966);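 also: cells exposed to compound for 24 h; nearly all actives have a fitted effect of over 65% in size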
# Procedure, shortened: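 Viable-cell number estimated from ATP luminescence (CellTiter-Glo) in 2500 human lymphoblastoid cells/well after 24 hr at 37 C with compound. AC50 fitted to the standard Hill equation.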
# [9] = Cell Viability - LYMP2-017 (AID 972);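 also: cells exposed to compound for 24 hours at 37 °C; nearly all actives have a fitted effect of over 55% in size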; also: potency is read from the fitted curve at half-maximal effect
# Procedure, shortened: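 In this qHTS format, lymphoblastoid cells in complete medium receive test compound for a day at 37 C before ATP content is quantified by luciferase luminescence. Reported AC50 figures come from standard Hill-equation curve fitting.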
# [10] = Cell Viability - LYMP2-019 (AID 973);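 also: cells exposed to compound for 24 h at 37 °C; nearly all actives have a fitted effect of over 55% in size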; also: potency is read from the fitted curve at half-maximal effect
# Procedure, shortened: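 AC50 values come from Hill-equation modelling of qHTS concentration-response curves, where viability is measured as luciferase-based ATP luminescence in the lymphoblastoid line after 24 hr compound exposure in complete culture medium.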
# [11] = Cell Viability - LYMP2-007 (AID 979);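 also: cells exposed to compound for 24 h before reading; nearly all actives have a fitted effect of over 60% in size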; also: potency is read from the fitted curve at half-maximal effect
# Procedure, shortened: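 Measured via luciferase-based ATP quantitation: lymphoblastoid cells, 24 hr compound exposure at 37 C, AC50 from Hill fits.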
# [12] = Cell Viability - LYMP2-008 (AID 980); also: nearly all actives have a fitted effect of over 60% in size; also: potency is read from the fitted curve at half-maximal effect
# Procedure, shortened: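 Measured: ATP-dependent luminescence, proportional to viable cell number, in human lymphoblastoid cells treated 24 hr with compound in complete culture medium. Values are AC50s from Hill-equation modelling of qHTS titrations.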
# [13] = Cell Viability - LYMP2-012 (AID 982);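 also: cellular ATP by luciferase luminescence where a drop means cytotoxicity; cells exposed to compound for one day before reading; nearly all actives have a fitted effect of over 55% in size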; also: potency is read from the fitted curve at half-maximal effect
# [14] = Cell Viability - LYMP2-014 (AID 983);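 also: cells exposed to compound for 24 h at 37 °C; nearly all actives have a fitted effect of over 50% in size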
# Procedure, shortened: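 Quantitative HTS in lymphoblastoid cells: 24 hr compound exposure, then CellTiter-Glo ATP luminescence. Positive control was tetraoctylammonium bromide, 6.4pM to 92 uM.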
# [15] = Cell Viability - LYMP2-018 (AID 985); also: nearly all actives have a fitted effect of over 50% in size; also: potency is read from the fitted curve at half-maximal effect
# Procedure, shortened: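 In this qHTS viability assay, cells are treated for 24 hr and cellular ATP is quantified by luciferase-based luminescence, with tetraoctylammonium bromide as positive control.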
# [16] = Cell Viability - LYMP1-002 - Assay at 40 hr (AID 994); also: nearly all actives have a fitted effect of over 60% in size; also: potency is read from the fitted curve at half-maximal effect
# Procedure, shortened: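 Concentration-dependent ATP loss after 40 hr treatment at 37 C defined toxicity; AC50 values were obtained by fitting the standard Hill equation.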
# [17] = target: Voltage-gated inwardly rectifying potassium channel KCNH2 (Homo sapiens) (UniProt Q12809); assay: qHTS Assay for Small Molecule Inhibitors of the Human hERG Channel Activity (AID 588834);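 also: lower thallium flux fluorescence means stronger hERG block; nearly all actives have a fitted effect of over 50% in size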; also: potency is read from the fitted curve at half-maximal effect
# Procedure, shortened: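 In hERG-transduced U2OS cells, dye-loaded for 1 hr at room temperature in dark, test compounds incubated 10 min at 37 °C before thallium stimulation. AC50 values derived by Hill modelling of concentration-response.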
# [18] = target: Tumor necrosis factor (Homo sapiens) (UniProt P01375); assay: qHTS assay to identify small molecules that stimulate Tumor Necrosis Factor-alpha (TNF-alpha) secretion (AID 651757; active = well fitted curve in the direction sought with a large enough effect in the signal ratio; the % refers to the signal ratio)
# Procedure, shortened: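 Using 3000 THP-1 cells per well, compounds and controls were applied for 17 hrs at 37 C. Detection followed with two labeled anti-TNF-alpha antibodies (cryptate donor, XL665 acceptor) for 3 hr at room temperature, measured by TR-FRET.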
# [19] = qHTS assay for cell viability of the p53RE-bla HCT-116 cell line (AID 743292); also: nearly all actives have a fitted effect of over 55% in size
# Procedure, shortened: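 CellSensor p53RE-bla HCT-116 cells (4,000/well) pre-incubated 5 h at 37 C, then exposed to compounds in DMSO for 16 h at 37 C. Viability read as ATP content by CellTiter-Glo luminescence after 30 min at room temperature.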
# [20] = qHTS assay for small molecule antagonists of retinoid X receptor alpha signaling (AID 588546); conditions: HEK293T RXRa-UAS-bla, beta-lactamase ratio, antagonist mode; measured here: W530 green channel, cytotoxicity proxy;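 also: cells stimulated with 9-cis-retinoic acid as agonist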
# Procedure, shortened: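 Beta-lactamase reporter inhibition, read as CCF4 fluorescence ratio (ex 405, em 460/530 nm) after 2 h at RT. HEK293T UAS-bla cells, 2500/well, were stimulated with 9-cis-RA at 500 or 100 nM final alongside test compound for 18 h at 37 C.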
# Sequence of Voltage-gated inwardly rectifying potassium channel KCNH2 (Homo sapiens) (Q12809 whole entry, looked up): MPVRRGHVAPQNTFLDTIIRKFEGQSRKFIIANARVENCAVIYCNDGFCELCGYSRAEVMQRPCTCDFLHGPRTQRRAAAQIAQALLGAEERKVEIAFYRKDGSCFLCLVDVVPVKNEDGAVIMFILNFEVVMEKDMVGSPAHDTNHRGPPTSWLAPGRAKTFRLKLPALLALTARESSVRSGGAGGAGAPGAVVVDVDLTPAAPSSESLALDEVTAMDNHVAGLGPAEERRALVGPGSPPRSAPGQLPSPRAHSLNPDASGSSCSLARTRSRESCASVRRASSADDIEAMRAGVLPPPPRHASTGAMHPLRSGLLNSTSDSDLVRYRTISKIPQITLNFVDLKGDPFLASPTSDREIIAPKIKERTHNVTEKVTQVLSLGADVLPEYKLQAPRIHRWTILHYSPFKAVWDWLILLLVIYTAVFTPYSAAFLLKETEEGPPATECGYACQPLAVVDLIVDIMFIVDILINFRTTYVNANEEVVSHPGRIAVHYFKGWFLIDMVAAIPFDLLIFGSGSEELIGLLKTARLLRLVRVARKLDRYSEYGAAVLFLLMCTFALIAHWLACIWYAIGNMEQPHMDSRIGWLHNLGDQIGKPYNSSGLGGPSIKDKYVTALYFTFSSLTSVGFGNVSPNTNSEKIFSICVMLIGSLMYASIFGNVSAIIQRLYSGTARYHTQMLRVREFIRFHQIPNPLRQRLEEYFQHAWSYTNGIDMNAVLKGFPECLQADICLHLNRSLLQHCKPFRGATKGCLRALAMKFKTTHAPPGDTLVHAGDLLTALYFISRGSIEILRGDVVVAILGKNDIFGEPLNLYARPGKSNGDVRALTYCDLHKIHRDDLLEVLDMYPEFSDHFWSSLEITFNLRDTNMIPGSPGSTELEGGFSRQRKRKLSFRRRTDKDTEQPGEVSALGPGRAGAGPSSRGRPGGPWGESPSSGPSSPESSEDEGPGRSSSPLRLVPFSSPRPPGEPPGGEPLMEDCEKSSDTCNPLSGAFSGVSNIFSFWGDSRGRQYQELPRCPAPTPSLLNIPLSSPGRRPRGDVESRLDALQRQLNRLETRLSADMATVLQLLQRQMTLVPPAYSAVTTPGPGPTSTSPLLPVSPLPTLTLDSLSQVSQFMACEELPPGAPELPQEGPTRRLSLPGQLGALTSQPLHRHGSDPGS
# Sequence of Tumor necrosis factor (Homo sapiens) (P01375 whole entry, looked up): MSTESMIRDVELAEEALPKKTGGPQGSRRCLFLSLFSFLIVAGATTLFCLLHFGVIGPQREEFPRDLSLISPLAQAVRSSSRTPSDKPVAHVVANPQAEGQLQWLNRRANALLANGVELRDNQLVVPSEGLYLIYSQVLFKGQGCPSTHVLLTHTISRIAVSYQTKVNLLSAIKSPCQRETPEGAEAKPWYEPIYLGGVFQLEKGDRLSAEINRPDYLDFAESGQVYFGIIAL
# Sequence of Cytochrome P450 3A4 (Homo sapiens) (P08684 whole entry, looked up): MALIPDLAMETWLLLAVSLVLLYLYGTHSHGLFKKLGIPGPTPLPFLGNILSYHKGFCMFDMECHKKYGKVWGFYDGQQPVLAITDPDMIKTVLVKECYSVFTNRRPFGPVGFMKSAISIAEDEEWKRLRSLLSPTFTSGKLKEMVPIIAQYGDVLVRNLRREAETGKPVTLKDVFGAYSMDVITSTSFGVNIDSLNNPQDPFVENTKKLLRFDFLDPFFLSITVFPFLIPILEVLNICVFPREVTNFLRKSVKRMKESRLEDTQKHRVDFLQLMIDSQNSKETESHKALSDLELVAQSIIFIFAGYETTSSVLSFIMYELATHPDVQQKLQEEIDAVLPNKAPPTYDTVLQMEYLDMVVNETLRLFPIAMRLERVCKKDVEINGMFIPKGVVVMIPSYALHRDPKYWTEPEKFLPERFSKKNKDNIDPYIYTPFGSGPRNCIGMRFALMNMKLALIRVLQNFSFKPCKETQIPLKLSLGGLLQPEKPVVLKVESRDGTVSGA
Structure (SMILES),Potency [1],caspase-3 activation [2],outcome [3],outcome [4],Potency [5],outcome [6],Potency [7],Potency [8],Potency [9],Potency [10],Potency [11],Potency [12],Potency [13],Potency [14],Potency [15],Potency [16],Potency [17],outcome [18],Potency [19],max response [20] [%]
C/C=C/C=O,inactive,0.559% (inactive),inactive,inactive,inactive,inactive,inactive,inactive,inactive,inactive,inactive,inactive,inactive,inactive,inactive,inactive,inactive,inactive,inactive,–
CC(C)(COCC1CO1)COCC1CO1 (centres undefined),inactive,14.4% (inactive),inactive,inactive,inactive,inactive,inactive,inactive,inactive,inactive,inactive,inactive,inactive,inactive,inactive,inactive,inactive,inactive,inactive,21.1
c1ccc(N=NNc2ccccc2)cc1,–,6.34% (inactive),inactive,inactive,inactive,inactive,inactive,inactive,inactive,inactive,inactive,inactive,inactive,inactive,inactive,inactive,39.8 µM (active),inactive,inactive,-2.24
C(CCOCC1CO1)COCC1CO1 (centres undefined),inactive,15.1% (inactive),inactive,inactive,inactive,inactive,–,–,inactive,inactive,inactive,inactive,inactive,inactive,–,39.8 µM (active),inactive,inactive,inactive,5.96
CCCC[N+](=O)[O-],inactive,102% (active),inactive,inactive,inactive,inactive,inactive,inactive,inactive,inactive,–,inactive,inactive,inactive,inactive,inactive,inactive,inactive,inactive,-4.37
Nc1cc(Cl)ccc1O,inactive,15.3% (inactive),inactive,inactive,inactive,inactive,–,inactive,inactive,inactive,inactive,inactive,inactive,inactive,inactive,–,inactive,–,inactive,-1.3
CCCCC(CC)COC(=O)c1ccc(C(=O)OCC(CC)CCCC)c(C(=O)OCC(CC)CCCC)c1 (centres undefined),inactive,–,–,inactive,inactive,inactive,inactive,inactive,inactive,inactive,inactive,inactive,inactive,inactive,inactive,inactive,inactive,inactive,inactive,-7.98
N#CC(Cl)(Cl)Cl,inactive,–,inactive,inactive,inactive,inactive,inactive,inactive,inactive,inactive,inactive,inactive,inactive,inactive,inactive,inactive,inactive,inactive,inactive,-17.2
CN(C)c1ccc(N)cc1,–,-4.87% (inactive),inactive,inactive,–,–,39.8 µM (active),–,50.1 µM (active),50.1 µM (active),50.1 µM (active),50.1 µM (active),50.1 µM (active),–,63.1 µM (active),–,35.5 µM (active),–,–,-13
O=[N+]([O-])c1cccc2c([N+](=O)[O-])cccc12,inactive,0.295% (inactive),inactive,inactive,inactive,inactive,inactive,inactive,inactive,inactive,inactive,inactive,inactive,inactive,inactive,inactive,inactive,inactive,inactive,-12.9
O=[N+]([O-])c1cc(Cl)c(Cl)c(Cl)c1,inactive,–,inactive,inactive,inactive,inactive,inactive,inactive,inactive,inactive,inactive,inactive,inactive,inactive,inactive,inactive,inactive,inactive,inactive,-6.59
ClC=CCl,inactive,1.45% (inactive),inactive,inactive,inactive,inactive,inactive,inactive,inactive,inactive,inactive,inactive,inactive,inactive,inactive,inactive,inactive,inactive,inactive,-4.87
